Measured values reported in PubChem BioAssay (NCATS).
Records with an inconclusive call do not appear. The source made the active and inactive calls. The call rests on the fitted dose curve; in most records, active means well fitted inhibition curve with a large enough effect; inconclusive means small, poorly fitted or top-dose-only effect; inactive means no such curve, though single readings can be large or run the other way.
Potency means the concentration at half of the fitted maximal effect.

Test: BET inhibitor-based combinations targeting novel dependencies in MECOM-rearranged (r) AML: MV-4-11 cell line (AID 2202233); further: nearly all actives have a fitted effect of over 45% in size
Conditions: MV-4-11 AML viability, CellTiter-Glo luminescence, 48 h; series mostly up to 46 µM
Description: Ecotropic viral insertion site 1 (EVI1) is located on chromosome 3q26.2 as part of the MECOM (MDS and EVI1 complex) locus. Under normal hematopoiesis, EVI1 is a regulator of hematopoietic stem cell maintenance and self-renewal and EVI1 levels decrease as the cells differentiate. In approximately 5-10% of de novo acute myeloid leukemia (AML) EVI1 is aberrantly expressed, including Chromosomal inv(3)(q21;q26.2) or t(3;3)(q21;q26.2) alterations (MECOM-r) that account for about 50% of AML with EVI1 overexpression 31. AMLs with high levels of EVI1 have a poor prognosis and an overall survival time averaging between 10-14 months. EVI1 overexpression confers resistance in leukemia cells, highlighting the need to develop new targeted therapies for EVI1 overexpressing AMLs. Here, we performed an unbiased chemical drug screening by evaluating the single agent activity of a collection of 2,480 oncology-focused, approved and investigational drugs (NCATS Mechanism Interrogation Plates, MIPE v5.0) against a panel of seven AML cell lines. These included four MECOM-r cell-lines (AML-191, AML-194, UCSD-AML1 and HNT-34) and three non-MECOM-r AMLs (MV4-11, OCI-AML3 and SET-2). Exploiting the mechanistic redundancy built in the library, we identified target-level sensitivities in MECOM-r AML cells and relative activity as compared to other AML subtypes.
A collection of 2480 mechanistically annotated dugs (MIPE v5.0) was used to screen four 3q26.2 rearranged AML cell lines and three non-3q26.2 rearranged AML cell lines. This library purposely exploits redundancy by including multiple inhibitors of key onco-targets, while simultaneously encompassing mechanistic diversity, targeting more than 800 distinct mechanisms of action. Briefly, cells were seeded in 5 uL of growth media using a Multidrop Combi dispenser into 1536 well white polystyrene tissue culture treated plates (Corning) at a density of 500cells/well. For each cell-line, for each of the 2480 drugs in MIPE v5.0 library, an 11-point dose curve was generated via a 1536 pin-tool. Plates were incubated for 48 hr at standard incubator conditions, covered by a stainless steel gasketed lid to prevent evaporation. Cell viability was determined by luminescence based, Cell Titer Glo assay (Promega). In detail, 3 uL of Cell Titer Glo were added to each well and plates were incubated at room temperature for 15 min with a stainless-steel lid in place. Luminescence readings were taken using a Viewlux (PerkinElmer) with a 2 s exposure time per plate. Compound dose-response curves were normalized to DMSO and empty well controls on each plate. Quantitative drug activity data from dose-response curves was determined utilizing area Under the Curve (AUC) and Z-transformed AUC (Z-AUC, a mean-centering transformation applied to each individual cell-line screened).
For CN1CCN(c2ccc3nc(-c4cc(C(C)(C)C)c(OCCCC(=O)NCCCN=[N+]=[N-])c(C(C)(C)C)c4)[nH]c3c2)CC1, the Potency was 7.42 µM (active). With CN1N=C(N)c2cn([C@@H]3O[C@H](COP(=O)(O)O)[C@@H](O)[C@@H]3O)c3ncnc1c23 the Potency was 0.525 µM (active). With CC(C)n1c(=O)cc(N[C@@H](C)c2ccccc2)[nH]c1=O the Potency was 14.8 µM (active). For O=C(NO)c1cnc(NC2(c3ccccc3)CC2)nc1, the Potency was 3.32 µM (active). For N#C/C(=C\c1ccc(O)c(O)c1)C(=O)NCc1ccccc1, the Potency was 14.8 µM (active). In the case of CC(=O)N[C@H]1CSSC[C@@H](C(N)=O)NC(=O)[C@H](C(C)C)NC(=O)[C@H](C)NC(=O)[C@H](Cc2cnc[nH]2)NC1=O, the Potency is reported as “inactive”. For O=C(O)CNC(=O)c1nc(Cl)c2ccccc2c1O, the Potency was “inactive”. With C/C(=C\c1csc(C)n1)[C@@H]1C[C@@H]2O[C@]2(C)CCC[C@H](C)[C@H](O)[C@@H](C)C(=O)C(C)(C)[C@@H](O)CC(=O)N1 the Potency was 0.0332 µM (active). For COc1cc2c(NC3CCN(C)CC3)nc(N3CCCN(C)CC3)nc2cc1OCCCN(C)C, the Potency was “inactive”. In the case of C[C@@H]1CC[C@@]2(OC1)OC1CC3C4CC=C5CC(O)CCC5(C)C4CCC3(C)C1[C@@H]2C (stereo not given in full), the Potency is reported as “inactive”. For CCC(=O)NS(=O)(=O)c1ccc(-c2c(-c3ccccc3)noc2C)cc1, the Potency was “inactive”. In the case of C=CC(=O)Nc1cc(N2CCN(CC)CC2)ccc1Nc1cc(N(C)C(=O)Nc2c(Cl)c(OC)cc(OC)c2Cl)ncn1, the Potency is reported as 20.9 µM (active). With CC(=O)c1ccc2c(c1)c1cc(C(C)=O)ccc1n2CCNC(C)C the Potency was 0.525 µM (active). For CC(=O)c1cc2c(o1)C(=O)c1ccccc1C2=O, the Potency was 0.833 µM (active). For CNCCn1c(=O)c2cc(OC)c(OC)cc2c2cnc3cc4c(cc3c21)OCO4, the Potency was 0.0152 µM (active). In the case of N=C1S/C(=C\c2ccc(-c3ccc4c(c3)C(=O)NC4=O)o2)C(=O)N1c1ccc(Br)cc1, the Potency is reported as “inactive”. For C[C@H]1[C@@H](OC(=O)CCC(=O)O)O[C@@H]2O[C@@]3(C)CC[C@@H]4[C@H](C)CC[C@@H]1[C@@]24OO3, the Potency was 1.66 µM (active). In the case of CC(C)(C)OC(=O)Nc1ccc(-c2cc(C(=O)NCCCCCCC(=O)NO)no2)cc1, the Potency is reported as 1.66 µM (active). For CC[C@@H]1[C@H](F)C(=O)N[C@@H]1COc1nccc2cc(C(N)=O)c(OC)cc12, the Potency was 8.33 µM (active). With O=C(/C=C/c1ccc(CN(CCO)CCc2c[nH]c3ccccc23)cc1)NO the Potency was 0.0934 µM (active). In the case of Cc1ccc(C(=O)Nc2ccc(CN3CCN(C)CC3)c(C(F)(F)F)c2)cc1C#Cc1cnc2[nH]ncc2c1, the Potency is reported as 0.0023 µM (active). With COc1cc2c(cc1O)CCN[C@]21CS[C@@H]2c3c(OC(C)=O)c(C)c4c(c3[C@H](COC1=O)N1[C@@H]2[C@H]2c3c(cc(C)c(OC)c3O)C[C@@H]([C@@H]1O)N2C)OCO4 the Potency was 0.0043 µM (active). For CN1CCN(C(=O)[C@H]2[C@@H](C(=O)O)[C@H]3CC[C@@H]2O3)CC1, the viability, % of control was 111% [at 8.46 µM] (inactive). With N=C(N)c1ccc(OCCCCCOc2ccc(C(=N)N)cc2)cc1 the Potency was 13.2 µM (active). With CC(C)(O)CC[C@@H](O)[C@](C)(O)[C@H]1CC[C@@]2(O)C3=CC(=O)[C@@H]4C[C@@H](O)[C@@H](O)C[C@]4(C)[C@H]3CC[C@]12C the Potency was “inactive”. With Cc1cc(C(=O)Nc2cc(Nc3ccc4c(/C=C/c5ccccn5)n[nH]c4c3)ccc2F)n(C)n1 the Potency was 16.6 µM (active). For O=C(/C=C/c1ccc(Cl)cc1)N1CCC2(CC1)CN(Cc1ccc(Cl)c(Cl)c1)C(=O)O2, the Potency was 20.9 µM (active). In the case of C=CC(=O)Nc1cccc(Oc2nc(Nc3ccc(N4CCN(C)CC4)c(F)c3)nc3[nH]ccc23)c1, the Potency is reported as 0.742 µM (active). For C[C@H](NC(=O)/C(C#N)=C/c1cccc(Br)n1)c1ccccc1, the Potency was 4.17 µM (active). In the case of C=CC(=O)N1CC[C@@H](Oc2nc(Nc3ccc(N4CCC(N5CCN(C)CC5)CC4)cc3)c(C(N)=O)nc2CC)C1, the Potency is reported as 0.102 µM (active). For N#Cc1ccc(N(Cc2ccc(Br)cc2)n2cnnc2)cc1, the Potency was 20.9 µM (active). In the case of CC(C)[C@H]1C(=O)N[C@@H](CCCN=C(N)N)C(=O)NCC(=O)N[C@@H](CC(=O)O)C(=O)N[C@H](Cc2ccccc2)C(=O)N1C, the Potency is reported as “inactive”. In the case of CN(C)CCN1C(=O)c2cccc3cc(NC(N)=O)cc(c23)C1=O, the Potency is reported as 2.95 µM (active). For Cc1nnc(C[C@@H]2C=C(c3ccc(Cl)cc3)c3ccccc3-n3c(C)nnc32)o1, the Potency was 0.235 µM (active). With O=c1cc(-c2cccc3c2Sc2ccccc2S3)oc(N2CCOCC2)c1 the Potency was 18.6 µM (active). For N[C@@H]1CN(c2c(F)cc3c(=O)c(C(=O)O)cn([C@@H]4C[C@@H]4F)c3c2Cl)CC12CC2, the Potency was “inactive”. With CN[C@@H]1[C@@H](O)[C@@H](O[C@@H]2[C@@H](O)[C@H](O[C@H]3O[C@H](CN)[C@@H](O)[C@H](O)[C@H]3O)[C@@H](N)C[C@H]2NC(=O)C(O)CN)OC[C@]1(C)O (stereo not given in full) the Potency was “inactive”. For O=c1oc2cc(O)ccc2s1, the Potency was “inactive”. For O=C(/C=C/c1cccnc1)NCCCCC1CCN(C(=O)c2ccccc2)CC1, the Potency was 0.0209 µM (active). With C/C(=N\NC(=O)c1cccc(S(=O)(=O)N2CCOCC2)c1)c1cc(Cl)ccc1O the Potency was 5.9 µM (active).
